HCMV antiviral = inhibitors of human cytomegalovirus; HFF cells, HCMV-luciferase reporter, 72 h; hits give low values; 410,000 compounds, 4.5% hits; activity change, negative = inhibition, % at 57.5 µM; in the data active = activity change below about -60%; inconclusive = no clear call, values can overlap the other calls; inactive = above about -39%
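Screen run at 2 compound doses on HFFs infected with reporter HCMV, MOI 1 PFU/cell. Luciferase activity from cell lysates at 72 h post infection gave inhibition relative to buffer-only and Salinomycin wells.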
MARV entry inh = blocks Marburg virus binding to or entry into cells | Marburg virus pseudotyped entry inhibition, cell reporter | Potency, µM (highest dose often 37.8 µM), for inactives: at the top dose activity change, negative = inhibition, hits mostly inhibitors | 300,000 compounds, 1.8% hits | AID 540276; calls by dose curve; tested in HEK293 cells; note: potency is the fitted concentration of half-maximal effect
FMDV inh = blocks foot and mouth disease virus; FMDV antiviral cell-based qHTS; Potency, µM (highest dose often 57.9 µM), without a hit: top-dose activity change, negative = inhibition, most hits filed as inhibitors; 410,000 compounds, 1.2% hits; calls by dose curve; tested in HEK293T cells; note: read-out not given here; potency is the fitted concentration of half-maximal effect; nearly all actives have a fitted effect of over 45% in size
Lassa entry inh = inhibitors of Lassa virus binding or cell entry; Lassa virus pseudotype entry inhibition, cell reporter; Potency, µM (doses to about 37.9 µM), inactives show at the top dose activity change, negative = inhibition, actives largely listed as inhibitors; 300,000 compounds, 1.2% hits; AID 540256; calls by dose curve; tested in HEK293 cells; note: potency is the fitted concentration of half-maximal effect; nearly all actives have a fitted effect of over 50% in size
An asterisk follows results filed as active; u = inconclusive; x = no result shown; ! = repeats disagree; [ ] = another dose, or the depositor's remark. Rows were chosen to be rich in hits. Some 6.2% of all compounds tested hit in one or more screens of this group. % is set by controls: 0 for no effect and ±100 for the full control effect.

SMILES	HCMV antiviral	MARV entry inh	FMDV inh	Lassa entry inh
CNC(=O)C1CCC(=O)N1Cc1ccc(C)cc1 (stereo not given)	40	5%	-10%	-2%
O=C1NC(c2ccccn2)Nc2sc3c(c21)CCC3 (stereo not given)	-103*	11%	37%	2%
COc1cc2[nH]c(=O)n(Cc3ccc(C(=O)N4CCN(c5cccc(C)c5C)CC4)cc3)c(=O)c2cc1OC	-108*	12%[46.1 µM]	-1%	-2%[46.1 µM]
COC1=CC2(O)CCCC2=CC1=O (stereo not given)	10	x	-13%	x
CC1CCN(CCn2c(=S)[nH]c3ncccc3c2=O)CC1	x	2%	x	x
O=C(CCN1C(=O)/C(=C/c2ccccc2Cl)SC1=S)Nc1ccccc1C(=O)O	-28	x	u	x
CN(C)CCOc1nc(-c2ccccc2)nc2c1oc1ccccc12	-77*	u	0%	u
COc1ccc2sc3ccccc3c(=O)c2c1OC	49	15%	38%	u
O=c1[nH]c(CN2CCN(c3ccc([N+](=O)[O-])cc3)CC2)nc2ccsc12	13	-28%	32µM*	-2%
Cc1ccc2occ(CC(=O)N3CCN(c4cccc(Cl)c4)CC3)c2c1	-71*	28%[46.1 µM]	-22%	-15%[46.1 µM]
Cc1ccc(-n2ccnc(NCCc3ccc(S(N)(=O)=O)cc3)c2=O)cc1C	5	x	-19%	-4%[46.1 µM]
Cc1ccc(-c2cc(C(=O)Nc3cc(C)on3)c3ccccc3n2)c(C)c1	-33	0%	-21%	-16%
COc1ccccc1Cn1c(=S)[nH]c2cc(C(=O)NCCN(C)C)ccc2c1=O	-12	10µM*	-12%	-1%[46.1 µM]
COc1cc(OC)cc(C(=O)Nc2nc3ccccc3[nH]2)c1	9	-14%	-37%	u
COc1ccc(-c2c([C@H]3[C@H]4C=CC[C@@H](C)[C@@H]4C(=O)N3Cc3ccccc3)ccc3ccccc23)cc1OC	-84*	x	u	x
COc1ccc(C(=O)NCc2nnc(SCC(=O)Nc3nnc(C)s3)o2)cc1	25	x	-2%	x
CCCCOc1ccc(C(=O)Nc2ccc(S(=O)(=O)Nc3nc(C)cc(C)n3)cc2)cc1	-11	u	-14%	-4%[46.1 µM]
CCCCn1c(N)c(N(CC(C)C)C(=O)c2cc(C)oc2C)c(=O)[nH]c1=O	34	-10%	4%	u
COc1ccc2c(c1)[nH]c1c(Cl)ncnc12	20	u	-12%	-17%[46.1 µM]
COc1ccc(C)cc1Nc1n[n+](-c2ccccc2)c(-c2c(OC)ccc3ccccc23)s1	-101*	x	u	x
COc1cc2c3c(c1)c(C1=NC(=S)NC1=O)c(O)n3C(C)(C)C=C2C	9	-18%	7%	1%
Cc1ccc(Sc2nnc(Cc3ccccc3)c3ccccc23)cc1	-88*	u	u	0%
Cc1nn(C)cc1/C=N/NC(=S)Nc1ccccc1	21	7.3µM*	2%	-12%
CS(=O)(=O)N(CC(=O)Nc1ccccc1C(=O)N1CCOCC1)c1cccc([N+](=O)[O-])c1	11	-1%	-21%	1%
CN(C)Cc1c(C(=O)N/N=C/c2cccc(OCc3ccccc3)c2)nnn1-c1nonc1N	-13	x	-24%	x
SMILES	HCMV antiviral	MARV entry inh	FMDV inh	Lassa entry inh
Cc1ccc(Cl)cc1N(C)C(=O)Cn1ncc2c([nH]c3ccccc32)c1=O	-69*	x	-4%	x
Oc1cccc(C(Nc2ccccn2)c2ccc3cccnc3c2O)c1Cl (stereo not given)	-82*	u	-24%	u
Cn1cnnc1SCC(=O)Nc1ccc(Cl)cc1	24	x	25%	x
Cn1c(=O)n(CCc2ccccc2)c(=O)c2c1nc1n2CCCN1Cc1ccccc1	16	u	20µM*	16µM*
CC[C@H](C)C1OC(=O)[C@@H](C)[C@@H](CC)NC(=O)[C@H](C)N(C)C(=O)C(C)(C)C(=O)C(C)NC(=O)[C@H](Cc2ccc(OC)cc2)N(C)C(=O)[C@H](C(C)C)N(C)C(=O)CNC(=O)[C@H](CC(C)C)N(C)C(=O)CNC1=O (stereo not given in full)	x	x	-6%	x
CC(C)(C)NC(=O)C1CCN(S(=O)(=O)c2cccc3nsnc23)CC1	-37	x	-11%	x
N=c1n(CCN2CCCC2)c2ccccc2n1CC(O)c1ccc(Cl)c(Cl)c1 (stereo not given)	-99*	x	u	x
CCC1=NN2C(=N)/C(=C/c3ccc(OS(=O)(=O)c4ccccc4)cc3)C(=O)N=C2S1	x	x	-13%	x
CC(=O)Nc1ccc(C2C(=O)c3ccccc3C2=O)cc1	140	1%	20µM*	-11%
Cc1ccc(C)c(N2CCN(C(=O)c3cc(S(=O)(=O)N4CCOCC4)cn3C)CC2)c1	19	x	-9%	x
CCC(C)n1c(C)nc2c(c1=O)c1nc3ccccc3nc1n2-c1ccc2c(c1)OCCO2 (stereo not given)	x	6%	x	x
O=C(O)c1[nH]c2ccc(Cl)cc2c1CC(=O)N1CCN(C(=O)c2ccco2)CC1	6	11%	0%	10%

From PubChem
